Consider one sequence from paper PMC7862700, “An all-to-all approach to the identification of sequence-specific readers for epigenetic DNA modifications on cytosine”.

What all share (test): DAPPL (digital affinity profiling via proximity ligation, sequencing); 10 mM Tris-HCl pH 7.5, 50 mM NaCl, 1 mM DTT, 4% glycerol, room temperature, 30 min; GST-TFs on glutathione beads, 16-mer random dsDNA library, 0.1% formaldehyde crosslink after washing; high values mean tight binding
Common to all, as to settings: protein: recombinant; tags: N-terminal GST; dsDNA, one strand shown

Test [1] addresses T1, FLI1 (Homo sapiens, UniProt Q01543 1-452).
T1 sequence: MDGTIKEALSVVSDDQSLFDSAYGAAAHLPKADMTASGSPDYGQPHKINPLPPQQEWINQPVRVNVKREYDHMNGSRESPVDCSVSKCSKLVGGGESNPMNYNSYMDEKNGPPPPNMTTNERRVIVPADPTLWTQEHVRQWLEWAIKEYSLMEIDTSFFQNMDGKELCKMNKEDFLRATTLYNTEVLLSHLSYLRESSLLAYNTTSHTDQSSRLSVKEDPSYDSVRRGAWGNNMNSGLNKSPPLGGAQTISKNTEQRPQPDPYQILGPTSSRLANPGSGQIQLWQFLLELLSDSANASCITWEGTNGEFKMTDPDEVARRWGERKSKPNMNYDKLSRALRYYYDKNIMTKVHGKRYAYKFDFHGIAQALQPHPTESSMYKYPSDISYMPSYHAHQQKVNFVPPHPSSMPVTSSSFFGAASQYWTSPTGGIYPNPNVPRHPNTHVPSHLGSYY
Summed up: (§1)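 Beads coated with glutathione captured GST-fused human transcription factors that had been expressed in yeast, and the factors were then given DNA barcodes and pooled with a tag-only sample. The pools were incubated with 200 nmole of a random double-stranded 16-mer DNA library in Tris/NaCl/DTT/glycerol buffer for 30 min at room temperature, washed, crosslinked with 0.1% formaldehyde and proximity-ligated with BsaI/T4 ligase at 37 °C for 1 h. PCR amplification and Illumina NextSeq500 sequencing came last. Binding signal is each hexamer's read frequency for a factor divided by its frequency for the tag-only sample.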

Test [2] addresses T2, ELK1 (Homo sapiens, UniProt P19419 1-428).
T2 sequence: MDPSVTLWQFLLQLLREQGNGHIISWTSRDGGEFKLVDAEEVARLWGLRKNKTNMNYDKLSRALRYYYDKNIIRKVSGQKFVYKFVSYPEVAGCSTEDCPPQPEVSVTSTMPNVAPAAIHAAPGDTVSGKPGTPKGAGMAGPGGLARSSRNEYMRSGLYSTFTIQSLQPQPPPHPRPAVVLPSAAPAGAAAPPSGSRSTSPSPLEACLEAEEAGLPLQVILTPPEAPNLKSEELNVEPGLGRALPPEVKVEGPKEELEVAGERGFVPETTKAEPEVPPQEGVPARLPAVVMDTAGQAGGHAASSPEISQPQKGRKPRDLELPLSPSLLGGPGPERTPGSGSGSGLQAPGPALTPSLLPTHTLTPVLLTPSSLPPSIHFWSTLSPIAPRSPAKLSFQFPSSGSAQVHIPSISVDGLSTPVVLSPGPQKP
Summed up: as §1

For test [3], the target named is T3, GABPA (Homo sapiens, UniProt Q06546 1-454).
T3 sequence: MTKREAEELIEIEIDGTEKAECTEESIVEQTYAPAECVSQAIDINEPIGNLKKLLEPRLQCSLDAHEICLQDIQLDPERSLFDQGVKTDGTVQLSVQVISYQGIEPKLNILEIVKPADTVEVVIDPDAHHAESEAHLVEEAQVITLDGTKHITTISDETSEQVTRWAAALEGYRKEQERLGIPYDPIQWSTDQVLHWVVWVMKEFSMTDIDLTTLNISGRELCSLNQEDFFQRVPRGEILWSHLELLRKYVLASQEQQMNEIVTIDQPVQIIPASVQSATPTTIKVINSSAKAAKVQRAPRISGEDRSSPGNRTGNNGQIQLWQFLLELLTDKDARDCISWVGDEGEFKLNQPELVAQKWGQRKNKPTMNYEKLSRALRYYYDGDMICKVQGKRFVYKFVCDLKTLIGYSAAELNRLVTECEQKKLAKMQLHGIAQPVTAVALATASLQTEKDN
Summed up: as §1

The target in test [4] is T4, ERG (Homo sapiens, UniProt P11308 1-479).
T4 sequence: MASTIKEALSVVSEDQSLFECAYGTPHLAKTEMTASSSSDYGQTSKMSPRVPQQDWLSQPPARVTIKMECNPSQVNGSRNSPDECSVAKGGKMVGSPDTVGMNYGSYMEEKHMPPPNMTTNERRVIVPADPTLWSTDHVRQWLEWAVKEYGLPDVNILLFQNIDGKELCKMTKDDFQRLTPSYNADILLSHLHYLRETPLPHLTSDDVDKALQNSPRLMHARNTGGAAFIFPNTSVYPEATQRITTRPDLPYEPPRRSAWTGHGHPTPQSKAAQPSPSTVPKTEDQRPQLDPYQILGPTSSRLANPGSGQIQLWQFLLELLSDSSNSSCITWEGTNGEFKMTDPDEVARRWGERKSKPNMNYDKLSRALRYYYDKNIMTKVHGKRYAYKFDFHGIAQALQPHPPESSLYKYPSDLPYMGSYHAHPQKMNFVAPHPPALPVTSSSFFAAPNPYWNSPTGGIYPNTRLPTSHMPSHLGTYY
Summed up: as §1

Test [5] addresses ELF1 (Homo sapiens, UniProt P32519 1-619). In a few lines:
as §1

The target of test [6] is T5, EHF (Homo sapiens, UniProt Q9NZC4 1-300).
T5 sequence: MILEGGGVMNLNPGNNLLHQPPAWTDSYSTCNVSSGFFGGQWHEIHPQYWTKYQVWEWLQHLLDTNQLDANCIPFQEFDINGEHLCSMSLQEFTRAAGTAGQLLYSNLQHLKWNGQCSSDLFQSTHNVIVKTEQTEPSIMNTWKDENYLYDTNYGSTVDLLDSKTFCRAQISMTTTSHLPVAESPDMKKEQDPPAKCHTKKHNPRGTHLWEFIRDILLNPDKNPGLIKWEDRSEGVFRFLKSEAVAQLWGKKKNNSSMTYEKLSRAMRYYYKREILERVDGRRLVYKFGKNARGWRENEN
Summed up: as §1

Test [7] concerns the target SPI1 (Homo sapiens, UniProt P17947 1-270). In a few lines: as §1
The target of test [8] is SPIB (Homo sapiens, UniProt Q01892 1-262). Summed up: as §1
The target of test [9] is T6, ELK3 (Homo sapiens, UniProt P41970 1-407).
T6 sequence: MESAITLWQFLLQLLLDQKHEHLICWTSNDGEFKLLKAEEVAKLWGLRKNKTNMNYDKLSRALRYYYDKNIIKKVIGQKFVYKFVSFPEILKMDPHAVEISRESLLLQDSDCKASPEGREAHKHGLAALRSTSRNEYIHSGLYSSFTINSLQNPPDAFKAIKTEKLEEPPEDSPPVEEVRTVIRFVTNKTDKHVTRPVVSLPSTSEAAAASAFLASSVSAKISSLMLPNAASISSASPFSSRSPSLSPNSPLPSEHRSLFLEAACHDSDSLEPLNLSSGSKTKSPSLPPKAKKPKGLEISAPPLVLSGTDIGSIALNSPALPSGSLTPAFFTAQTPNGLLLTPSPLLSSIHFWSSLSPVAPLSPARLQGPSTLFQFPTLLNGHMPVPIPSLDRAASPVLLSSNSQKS
Summed up:
as §1

Test [10] addresses T7, FEV (Homo sapiens, UniProt Q99581 1-238).
T7 sequence: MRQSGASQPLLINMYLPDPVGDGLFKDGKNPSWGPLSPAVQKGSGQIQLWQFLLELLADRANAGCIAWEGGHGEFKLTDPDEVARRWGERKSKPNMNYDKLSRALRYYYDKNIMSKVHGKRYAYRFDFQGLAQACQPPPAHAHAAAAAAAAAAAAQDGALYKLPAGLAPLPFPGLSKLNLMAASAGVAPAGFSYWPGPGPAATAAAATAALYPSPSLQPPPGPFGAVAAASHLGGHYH
Summed up:
as §1

Test [11] addresses ETV5 (Homo sapiens, UniProt P41161 1-510). In a few lines: as §1
In test [12] the target is T8, SPIC (Homo sapiens, UniProt Q8N5J4 1-248).
T8 sequence: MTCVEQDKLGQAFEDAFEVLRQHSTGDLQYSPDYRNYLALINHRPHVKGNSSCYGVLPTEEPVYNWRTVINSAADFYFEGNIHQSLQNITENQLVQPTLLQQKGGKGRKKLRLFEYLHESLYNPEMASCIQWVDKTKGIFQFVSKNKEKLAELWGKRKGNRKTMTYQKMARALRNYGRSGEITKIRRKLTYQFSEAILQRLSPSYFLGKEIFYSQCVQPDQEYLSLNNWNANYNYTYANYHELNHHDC
In a few lines:
as §1

Test [13] deals with ELF4 (Homo sapiens, UniProt Q99607 1-663). Summed up: as §1
The target of test [14] is ETV1 (Homo sapiens, UniProt P50549 1-477). In a few lines: as §1
In test [15] the target is T9, ERF (Homo sapiens, UniProt P50548 1-548).
T9 sequence: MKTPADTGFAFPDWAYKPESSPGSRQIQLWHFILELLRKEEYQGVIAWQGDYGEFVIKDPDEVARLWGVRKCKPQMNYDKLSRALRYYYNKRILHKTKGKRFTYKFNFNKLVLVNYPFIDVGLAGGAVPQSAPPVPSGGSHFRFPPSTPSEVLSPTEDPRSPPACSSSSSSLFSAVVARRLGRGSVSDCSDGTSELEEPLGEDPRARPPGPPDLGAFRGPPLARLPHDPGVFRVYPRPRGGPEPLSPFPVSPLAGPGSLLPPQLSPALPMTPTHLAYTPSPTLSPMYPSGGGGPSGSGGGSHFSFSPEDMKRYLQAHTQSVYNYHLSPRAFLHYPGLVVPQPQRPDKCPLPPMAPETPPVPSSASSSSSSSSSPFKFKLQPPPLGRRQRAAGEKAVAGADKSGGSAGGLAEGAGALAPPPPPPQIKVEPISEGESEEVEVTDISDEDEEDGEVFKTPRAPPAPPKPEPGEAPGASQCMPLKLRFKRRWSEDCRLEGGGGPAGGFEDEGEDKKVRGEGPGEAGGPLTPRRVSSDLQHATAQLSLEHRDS
In a few lines: as §1

In test [16] the target is T10, ETV3L (Homo sapiens, UniProt Q6ZN32 1-361).
T10 sequence: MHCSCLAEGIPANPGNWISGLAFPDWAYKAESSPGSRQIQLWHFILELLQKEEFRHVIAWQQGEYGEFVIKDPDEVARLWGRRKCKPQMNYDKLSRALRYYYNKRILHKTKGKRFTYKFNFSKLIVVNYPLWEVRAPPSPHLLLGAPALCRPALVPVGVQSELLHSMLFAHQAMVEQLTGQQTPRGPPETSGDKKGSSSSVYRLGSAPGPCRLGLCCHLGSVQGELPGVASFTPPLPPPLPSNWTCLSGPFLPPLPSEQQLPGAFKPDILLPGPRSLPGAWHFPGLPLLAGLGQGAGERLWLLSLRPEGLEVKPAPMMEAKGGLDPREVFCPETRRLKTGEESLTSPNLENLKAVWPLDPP
Summed up: as §1

Test [17] addresses T11, ETS2 (Homo sapiens, UniProt P15036 1-469).
T11 sequence: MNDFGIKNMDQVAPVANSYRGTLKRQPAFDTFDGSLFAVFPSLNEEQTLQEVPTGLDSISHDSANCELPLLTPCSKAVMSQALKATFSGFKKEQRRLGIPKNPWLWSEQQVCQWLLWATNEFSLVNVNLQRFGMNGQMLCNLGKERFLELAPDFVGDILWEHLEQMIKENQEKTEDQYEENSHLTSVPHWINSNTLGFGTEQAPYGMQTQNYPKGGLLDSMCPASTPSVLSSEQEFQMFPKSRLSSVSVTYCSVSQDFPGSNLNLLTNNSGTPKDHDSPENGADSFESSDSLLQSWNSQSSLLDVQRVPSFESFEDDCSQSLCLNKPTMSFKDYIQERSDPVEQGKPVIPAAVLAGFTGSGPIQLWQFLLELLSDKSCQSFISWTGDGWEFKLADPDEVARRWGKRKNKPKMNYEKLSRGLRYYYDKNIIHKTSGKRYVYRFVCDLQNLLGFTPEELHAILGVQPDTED
In a few lines:
as §1

Test [18] concerns the target T12, ELF5 (Homo sapiens, UniProt Q9UKW6-2 1-255).
T12 sequence: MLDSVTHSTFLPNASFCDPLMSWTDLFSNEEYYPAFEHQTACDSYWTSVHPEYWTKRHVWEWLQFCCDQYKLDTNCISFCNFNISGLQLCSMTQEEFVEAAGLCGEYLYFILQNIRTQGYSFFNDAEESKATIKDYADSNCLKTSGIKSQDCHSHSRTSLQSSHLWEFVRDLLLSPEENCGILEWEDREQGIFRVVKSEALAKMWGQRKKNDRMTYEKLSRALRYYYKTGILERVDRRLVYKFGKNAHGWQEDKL
In a few lines:
as §1

For test [19], the target named is T13, ETV3 (Homo sapiens, UniProt P41162-2 1-143).
T13 sequence: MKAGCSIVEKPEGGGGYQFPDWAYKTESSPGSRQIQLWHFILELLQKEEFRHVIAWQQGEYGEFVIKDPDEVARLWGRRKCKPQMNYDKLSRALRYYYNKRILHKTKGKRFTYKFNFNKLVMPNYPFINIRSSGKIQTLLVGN
In a few lines: as §1

Test [20] deals with ETV6 (Homo sapiens, UniProt P41212 1-452). Summed up: as §1
Sequence of ETV6 (P41212 whole entry): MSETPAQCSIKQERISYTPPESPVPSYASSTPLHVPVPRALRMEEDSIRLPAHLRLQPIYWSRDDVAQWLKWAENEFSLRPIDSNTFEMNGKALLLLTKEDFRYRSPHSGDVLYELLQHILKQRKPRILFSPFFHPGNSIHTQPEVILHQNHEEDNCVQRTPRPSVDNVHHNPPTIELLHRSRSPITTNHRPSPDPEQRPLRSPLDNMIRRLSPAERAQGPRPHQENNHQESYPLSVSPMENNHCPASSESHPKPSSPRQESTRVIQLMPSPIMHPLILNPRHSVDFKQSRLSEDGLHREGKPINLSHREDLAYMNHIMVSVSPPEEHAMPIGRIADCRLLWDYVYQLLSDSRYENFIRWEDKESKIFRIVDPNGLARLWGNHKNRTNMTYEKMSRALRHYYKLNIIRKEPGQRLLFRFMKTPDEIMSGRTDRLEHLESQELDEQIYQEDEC

Sequence of SPIB (Q01892 whole entry): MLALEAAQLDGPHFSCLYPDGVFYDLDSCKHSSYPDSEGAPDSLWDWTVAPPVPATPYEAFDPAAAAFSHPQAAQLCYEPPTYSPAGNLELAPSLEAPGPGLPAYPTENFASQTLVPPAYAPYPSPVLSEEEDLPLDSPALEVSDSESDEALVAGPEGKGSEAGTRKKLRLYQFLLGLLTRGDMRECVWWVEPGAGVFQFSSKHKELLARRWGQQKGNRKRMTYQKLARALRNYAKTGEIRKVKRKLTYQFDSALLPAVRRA
Sequence of ETV1 (P50549 whole entry): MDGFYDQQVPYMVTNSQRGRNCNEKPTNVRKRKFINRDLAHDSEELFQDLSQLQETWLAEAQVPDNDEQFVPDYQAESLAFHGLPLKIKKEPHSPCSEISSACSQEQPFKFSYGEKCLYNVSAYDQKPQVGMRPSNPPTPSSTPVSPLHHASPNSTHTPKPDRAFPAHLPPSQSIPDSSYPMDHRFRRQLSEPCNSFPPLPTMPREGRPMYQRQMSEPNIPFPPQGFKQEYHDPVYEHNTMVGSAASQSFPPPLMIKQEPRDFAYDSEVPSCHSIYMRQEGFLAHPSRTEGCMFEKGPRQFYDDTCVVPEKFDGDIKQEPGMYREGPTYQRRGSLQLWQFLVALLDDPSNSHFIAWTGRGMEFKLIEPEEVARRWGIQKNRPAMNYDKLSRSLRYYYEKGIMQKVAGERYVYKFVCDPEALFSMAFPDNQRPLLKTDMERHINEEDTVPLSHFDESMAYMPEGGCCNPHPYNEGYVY
Sequence of ELF1 (P32519 whole entry): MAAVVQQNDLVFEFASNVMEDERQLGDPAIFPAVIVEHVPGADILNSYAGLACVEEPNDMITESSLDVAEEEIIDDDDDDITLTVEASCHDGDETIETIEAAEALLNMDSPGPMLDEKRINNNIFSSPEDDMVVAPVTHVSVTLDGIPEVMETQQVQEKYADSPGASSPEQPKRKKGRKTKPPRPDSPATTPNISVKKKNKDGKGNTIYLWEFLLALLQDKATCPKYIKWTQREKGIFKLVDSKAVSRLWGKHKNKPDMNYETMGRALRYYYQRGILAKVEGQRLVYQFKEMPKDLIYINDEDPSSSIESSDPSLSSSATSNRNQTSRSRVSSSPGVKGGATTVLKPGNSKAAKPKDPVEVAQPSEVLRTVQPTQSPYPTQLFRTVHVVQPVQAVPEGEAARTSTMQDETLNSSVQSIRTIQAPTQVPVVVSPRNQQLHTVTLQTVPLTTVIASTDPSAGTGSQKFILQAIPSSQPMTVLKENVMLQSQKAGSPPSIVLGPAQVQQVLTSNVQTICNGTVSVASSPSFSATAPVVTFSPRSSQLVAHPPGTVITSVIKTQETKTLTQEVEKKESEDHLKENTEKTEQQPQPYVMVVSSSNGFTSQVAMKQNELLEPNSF
Sequence of ETV5 (P41161 whole entry): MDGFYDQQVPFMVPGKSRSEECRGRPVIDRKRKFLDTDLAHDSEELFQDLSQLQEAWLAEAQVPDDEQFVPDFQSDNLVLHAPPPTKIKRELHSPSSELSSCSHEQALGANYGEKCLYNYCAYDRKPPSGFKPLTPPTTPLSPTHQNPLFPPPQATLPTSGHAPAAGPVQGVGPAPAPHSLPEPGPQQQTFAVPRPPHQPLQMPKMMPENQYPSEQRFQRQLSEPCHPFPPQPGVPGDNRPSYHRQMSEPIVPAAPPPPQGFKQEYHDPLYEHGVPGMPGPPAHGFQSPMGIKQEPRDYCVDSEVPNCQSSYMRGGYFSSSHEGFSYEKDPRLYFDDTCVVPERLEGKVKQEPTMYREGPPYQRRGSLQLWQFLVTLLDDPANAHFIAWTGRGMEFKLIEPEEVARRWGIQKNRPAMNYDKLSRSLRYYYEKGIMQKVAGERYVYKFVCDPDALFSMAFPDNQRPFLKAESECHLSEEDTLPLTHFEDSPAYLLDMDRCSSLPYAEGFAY
Sequence of ELF4 (Q99607 whole entry): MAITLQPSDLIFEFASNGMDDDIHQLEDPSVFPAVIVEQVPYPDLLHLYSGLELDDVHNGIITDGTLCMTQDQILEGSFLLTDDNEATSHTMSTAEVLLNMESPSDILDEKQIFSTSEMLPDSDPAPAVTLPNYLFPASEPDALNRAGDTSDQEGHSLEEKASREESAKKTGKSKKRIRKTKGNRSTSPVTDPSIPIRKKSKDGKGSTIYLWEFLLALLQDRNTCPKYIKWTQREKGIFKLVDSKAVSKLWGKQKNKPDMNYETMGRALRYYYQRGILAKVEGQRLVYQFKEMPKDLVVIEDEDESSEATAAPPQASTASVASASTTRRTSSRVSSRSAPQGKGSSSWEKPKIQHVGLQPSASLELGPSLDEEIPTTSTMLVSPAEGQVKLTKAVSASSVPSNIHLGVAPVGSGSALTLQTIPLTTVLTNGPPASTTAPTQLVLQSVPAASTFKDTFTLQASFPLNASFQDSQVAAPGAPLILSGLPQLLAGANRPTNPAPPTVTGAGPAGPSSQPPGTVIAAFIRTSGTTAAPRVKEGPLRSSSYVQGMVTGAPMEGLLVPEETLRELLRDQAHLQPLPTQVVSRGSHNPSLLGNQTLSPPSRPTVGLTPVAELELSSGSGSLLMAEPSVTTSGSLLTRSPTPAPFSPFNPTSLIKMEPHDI

As to ACGATG, the binding signal in [1] is 1.24 fold enrichment (6-mer frequency, TF over GST control); in test [2], 1.06 fold enrichment (6-mer frequency, TF over GST control); in test [3] it was 1.17 fold enrichment (6-mer frequency, TF over GST control); in test [4] it was 1.13 fold enrichment (6-mer frequency, TF over GST control); in test [5], 1.06 fold enrichment (6-mer frequency, TF over GST control); in test [6], 1.16 fold enrichment (6-mer frequency, TF over GST control). Moreover, the binding signal in [7] was 1.17 fold enrichment (6-mer frequency, TF over GST control); in test [8], 1.18 fold enrichment (6-mer frequency, TF over GST control); in test [9], 1.17 fold enrichment (6-mer frequency, TF over GST control); in [10], 1.05 fold enrichment (6-mer frequency, TF over GST control); in test [11] it was 1.12 fold enrichment (6-mer frequency, TF over GST control); in [12], 1.03 fold enrichment (6-mer frequency, TF over GST control). For the same sequence, the binding signal is 1.12 fold enrichment (6-mer frequency, TF over GST control) in test [13]; 1.12 fold enrichment (6-mer frequency, TF over GST control) in [14]; 1.09 fold enrichment (6-mer frequency, TF over GST control) in [15]; 1.14 fold enrichment (6-mer frequency, TF over GST control) in [16]; 1.12 fold enrichment (6-mer frequency, TF over GST control) in test [17]; 1.01 fold enrichment (6-mer frequency, TF over GST control) in [18]. Besides, the binding signal in [19] was 1.08 fold enrichment (6-mer frequency, TF over GST control); in test [20], 1.06 fold enrichment (6-mer frequency, TF over GST control).
